This note sets out measurements from PubChem BioAssay (NCI).

What all share (experiment): NCI-60 one-dose screen, 48 h (100 = growth as untreated, 0 = no growth, -100 = all killed)
Holding throughout (conditions): 10 µM unless noted

Assay [1] relates to NCI-H23 lung.
For assay [2], the system named is NCI-H226 lung.
The subject of assay [3] is NCI-H322M lung.
The test system of assay [4] is HOP-62 NSCLC.
For assay [5], the system named is NCI-H460 lung.
In assay [6] the test system is HOP-92 NSCLC.
Assay [7] relates to NCI-H522 lung.
For assay [8], the system named is A549/ATCC NSCLC.
The subject of assay [9] is 786-0 renal.
The subject of assay [10] is COLO 205 colon.
The subject of assay [11] is DU-145 prostate.
The subject of assay [12] is K-562 leukemia.
The subject of assay [13] is MALME-3M melanoma.
The test system of assay [14] is MDA-MB-231 breast.
The subject of assay [15] is SF-268 CNS.
Assay [16] concerns SF-295 CNS.
Assay [17] deals with SF-539 CNS.
Assay [18] deals with UACC-257 melanoma.
For assay [19], the system named is M14 melanoma.

The panel holds about 83,000 compounds, 20% with a hit somewhere; the sample as a whole holds those more often.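 Activity criterion: percent growth below 10, measured after cells in 96-well plates were exposed to a single compound concentration for 48 hours.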 Values without a mark were called inactive. The source made the active and inactive calls.

Turning to `COc1ccc2c(c1)OC1=C(C(=O)OC1)C2c1cc(OC)c(OC)c(OC)c1` (configuration not stated), the growth in [1] is 31.8%; in assay [2], 26.8%; in assay [3], 52.6%; in [4] it was 33.2%; in assay [5], 5.28% (active); in [6], 74.8%. For the same compound, the growth in [7] was -32.5% (active); in assay [8], 20.7%; in assay [9], 36.8%; in assay [10], 1.87% (active); in [11], 6.88% (active); in [12], 14.1%. The growth in assay [13] was 61.1%; in assay [14] it was 42.7%; in assay [15], 32%; in assay [16], 8.32% (active); in assay [17] it was 0.966% (active); in [18], 39.6%. Moreover, in [19], the growth was 10.2%.
For the compound `CN(C)Cc1c(-c2ccccc2)[nH]c2ccccc12`, the growth in assay [1] is 88.7%; in [2], 106%; in assay [3] it was 114%; in assay [4] it was 80.3%; in assay [5], 99.5%; in assay [6], 96.4%. Moreover, the growth in assay [7] is 82.5%; in assay [8], 80.3%; in assay [9], 90%; in assay [10], 107%; in [11] it was 113%; in assay [12], 107%. Also, the growth in [13] was 128%; in [14], 102%; in assay [15], 92.1%; in assay [16] it was 92.7%; in assay [17], 106%; in [18], 99.3%. Besides, the growth in [19] was 82.6%.
`O=C1NC(=S)NC(=O)C1=Cc1cn(Cc2ccccn2)c2ccccc12`: the growth is 77.9% in assay [1]; 86.7% in assay [2]; 95.5% in [3]; 53.6% in assay [4]; 10.7% in assay [5]; 66.9% in assay [6]. Also, the growth is 76.6% in assay [7]; 66.2% in [8]; 43.9% in [9]; 58.4% in [10]; 76.8% in assay [11]; 26.4% in assay [12]. Besides, the growth in assay [13] was 85.1%; in [14] it was 53.3%; in assay [15] it was 59.6%; in [16] it was 73.6%; in assay [17], 60.7%; in assay [18] it was 87.8%. Besides, the growth in assay [19] was -61.2% (active).
As to `CC(C)[N+](C)(CCOC(COc1ccccc1)COc1ccccc1)C(C)C`, the growth in assay [1] is 84.1%; in assay [2], 91.2%; in assay [3] it was 101%; in assay [4], 98.6%; in assay [5], 106%; in assay [6], 72.2%. For the same compound, the growth was 68% in assay [7]; 92.5% in assay [8]; 102% in assay [9]; 67.9% in [10]; 106% in assay [11]; 53% in [12]. Moreover, the growth in [13] is 105%; in [14], 98%; in assay [15] it was 94.5%; in assay [16], 98.9%; in assay [17] it was 100%; in assay [18], 78.7%. Moreover, the growth in [19] is 100%.
As to `CC1(C)CN(Cc2ccccc2)CCN1Cc1ccccc1`, the growth in assay [1] is 104%; in assay [2], 95%; in assay [3], 103%; in [4], 108%; in [5], 106%; in [6], 96.3%. Besides, the growth in [7] is 91.8%; in [8], 89.5%; in [9] it was 99.6%; in assay [10] it was 112%; in assay [11] it was 114%; in [12], 98.8%. Also, the growth in [13] was 116%; in assay [14], 101%; in assay [15], 105%; in [16], 101%; in [17], 107%; in assay [18] it was 89.1%. Moreover, in assay [19], the growth is 107%.
Regarding `CCCCCCCCCCN=C(N)N=C(N)N`, the growth in assay [1] is 29.4%; in assay [2], 47.4%; in [3], 80.9%; in [4], 50.6%; in assay [5] it was 40.6%; in assay [6], 21.2%. Moreover, the growth in assay [7] was 53%; in assay [8], 70.1%; in [9], 26.2%; in [10], 32%; in [11], 79.1%; in [12], 21.3%. For the same compound, the growth in assay [13] was 30.4%; in [14], 38.8%; in assay [15], 33.1%; in assay [16], 42.8%; in assay [17], 58.5%; in assay [18], 48.5%. The growth in assay [19] is 48.2%.
For the compound `Cc1cccc(Oc2ccc(Nc3ncnc4ccc(NC(=O)CNCCO)cc34)cc2Cl)c1`, the growth in assay [1] is 85.1%; in assay [2] it was 96.7%; in assay [3] it was 18.9%; in assay [4] it was 78.2%; in assay [5], 39.2%; in assay [6] it was 30.4%. The growth in assay [7] was 31.6%; in assay [8], 52.8%; in [9], 55.7%; in assay [10], 56.2%; in assay [11], 44.3%; in assay [12] it was 13.5%. Further, the growth was 70.5% in assay [13]; 74.3% in assay [14]; 61.7% in assay [15]; 79.9% in [16]; 64.6% in [17]; 93.4% in assay [18]. In addition, the growth in assay [19] was 74.3%.
As for `Fc1ccc(C2CC(c3cccc(Nc4ccncc4)c3)=NN2c2ccc(Cl)cc2)cc1` (configuration not stated), the growth in assay [1] was 88.6%; in [2] it was 91.4%; in assay [3], 78%; in [4], 64.9%; in [5] it was -53.9% (active); in assay [6] it was 52.2%. For the same compound, the growth in assay [7] is 83.1%; in [8], 52.6%; in assay [9], 104%; in assay [10] it was -59.8% (active); in assay [11] it was 52%; in assay [12] it was 1.22% (active). Moreover, the growth in [13] was 33.1%; in assay [14], 60.7%; in [15], 77.9%; in assay [16], 66.5%; in assay [17], 84.1%; in assay [18], 80.8%. The growth in assay [19] was 101%.
